Compound activity as filed in PubChem BioAssay.
Most compounds without a hit are left out; they make up all but 3.8% or so of the library.
PAFAH1B3 FP inh: inhibitors of human PAFAH1B3; recombinant PAFAH1B3, FP-rhodamine probe, fluorescence polarization; inhibition, % at 3.39 µM; Q15102; AID 492972; actives 0.28% (n = 340,000);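 active = inhibition above the screen-wide average of all tested compounds plus 3 SD, cut at about 25% in these data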;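 note: 0% = enzyme with DMSO only and 100% = wells lacking PAFAH1B3 protein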
Target sequence (Q15102 whole entry, looked up): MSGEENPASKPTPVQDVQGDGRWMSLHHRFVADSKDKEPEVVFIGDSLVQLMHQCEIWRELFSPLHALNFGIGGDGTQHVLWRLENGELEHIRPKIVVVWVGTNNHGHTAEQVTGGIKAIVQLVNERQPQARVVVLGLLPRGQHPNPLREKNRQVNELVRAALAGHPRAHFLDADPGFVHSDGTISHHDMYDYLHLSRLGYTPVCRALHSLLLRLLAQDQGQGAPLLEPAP
PAFAH1B2 FP inh: PAFAH1B2 (human) inhibition | recombinant PAFAH1B2, FP-rhodamine activity probe, fluorescence polarization | inhibition, % at 3.39 µM | actives 1.2% (n = 340,000);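 active = inhibition above the mean of all tested compounds plus 3 SD, cut at about 24% in these data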;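 note: 0% = enzyme with DMSO and 100% = wells lacking PAFAH1B2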
Target sequence (P68402 whole entry, looked up): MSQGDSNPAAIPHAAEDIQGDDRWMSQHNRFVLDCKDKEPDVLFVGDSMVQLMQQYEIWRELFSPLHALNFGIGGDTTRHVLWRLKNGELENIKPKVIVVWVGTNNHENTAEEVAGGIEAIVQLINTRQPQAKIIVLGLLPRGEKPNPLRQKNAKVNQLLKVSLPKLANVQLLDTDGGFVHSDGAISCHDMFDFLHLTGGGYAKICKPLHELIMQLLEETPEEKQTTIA
PfM18AAP inh-1: PfM18AAP enzyme inhibition; recombinant PfM18AAP, H-Glu-NHMec fluorogenic cleavage; inhibition, % at 7.35 µM; actives 1.2% (n = 290,000); AID 1822;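 active = inhibition above the campaign mean inhibition over all tested compounds plus 3 SD, cut at about 28% in these data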;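 note: 0% = plate median of test compound wells and 100% = 2 mM ZnCl2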
PAFAH2 FP inh: PAFAH2 (human) inhibition; Q99487; recombinant PAFAH2, FP-rhodamine activity probe, fluorescence polarization; inhibition, % at 3.39 µM; actives 0.99% (n = 340,000); AID 492956;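 active = inhibition above the mean over all tested compounds plus 3 SD, cut at about 30% in these data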;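 note: inhibitors block probe labeling of enzyme so polarization drops; 0% = enzyme with DMSO and 100% = wells lacking PAFAH2 protein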
Pemphigus Ab inh: human desmoglein-3 autoantibody binding inhibition; P32926; actives 0.48% (n = 310,000); binding (percent of control), % at 10 µM; DSG3-coupled beads, scFv-anti-DSG3-GFP binding, flow cytometry; hits give low values;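 active = binding more than 3 SD below its plate's average and above zero; inconclusive = below that plate limit but binding exactly zero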;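 note: hits lower antibody fragment binding to DSG3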
pPAFAH inh: pPAFAH (human) enzyme inhibition | Q13093 | inhibition, % at 3.39 µM | recombinant pPAFAH, FP-rhodamine probe fluorescence polarization | actives 1.5% (n = 330,000) | AID 463082;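 active = inhibition above the mean inhibition across the screen plus 3 SD, cut at about 25% in these data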;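 note: inhibitors block binding of the rhodamine activity-based probe so polarization drops; 0% = enzyme with DMSO and 100% = wells lacking pPAFAH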
PfM18AAP inh-2: PfM18AAP inhibition, confirmation; shares compounds with PfM18AAP inh-1; recombinant PfM18AAP, H-Glu-NHMec fluorogenic cleavage; inhibition, % at 7.35 µM; actives 28% (n = 2,400); AID 2170;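 active = mean inhibition over replicate wells above the hit cutoff set for the earlier primary screen, cut at about 29% in these data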;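 note: 0% = median of test compound wells and 100% = 2 mM ZnCl2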
CTSL1 confirm: Cathepsin L (human) inhibition, confirmation. shares compounds with PfM18AAP inh-1. purified cathepsin L1, Z-Leu-Arg-MCA fluorescence. inhibition, % at 5.96 µM. 2,400 tested, under 10 active. AID 2178;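 active = average inhibition across replicates above the hit cutoff set in the earlier primary screen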;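 note: 0% = median of test compound wells and 100% = Z-Phe-Ala-diazomethylketone 1 µM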
* hit, by the source's call; ? = inconclusive; · = not tested or not shown.

SMILES | PAFAH1B3 FP inh | PAFAH1B2 FP inh | PfM18AAP inh-1 | PAFAH2 FP inh | Pemphigus Ab inh | pPAFAH inh | PfM18AAP inh-2 | CTSL1 confirm
CCOC(=O)C1CCCN(S(=O)(=O)c2ccc3c(c2)N(C)C(=O)CC(=O)N3C)C1 (centres undefined) | 5 | 3 | -11 | -2 | 105 | -3 | · | ·
CN(C)c1cccc(C(=O)N2CCCC(CCC(=O)N3CCN(c4ccccn4)CC3)C2)c1 (centres undefined) | 1 | 0 | -6 | -2 | 99 | 0 | · | ·
O=C(Nn1cnnc1)c1cc(-c2ccccn2)nc2ccccc12 | 11 | 2 | 50* | 1 | 98 | 0 | 47* | -4
Cc1ccc(-c2nnn(CC(=O)N(CC(=O)NC3CCCC3)c3cnc4ccccc4c3)n2)o1 | -3 | 2 | 44* | 0 | 97 | -1 | -36 | 4
Cc1cccc(N2CCN(C(=O)Cn3sc4nc(C)cc(C)c4c3=O)CC2C)c1 (centres undefined) | 8 | 0 | 49* | 3 | 106 | -2 | 17 | -3
O=C(CCOc1cccc(Br)c1)Nc1ccc(F)c(S(=O)(=O)N2CCOCC2)c1 | -8 | 0 | · | 2 | 96 | · | · | ·
COc1ccc(C(C(=O)NCC2CCCO2)N(C(=O)c2snc(C(N)=O)c2N)c2ccc(C)cc2)cc1OC (centres undefined) | 10 | 5 | 6 | -2 | 91 | · | · | ·
CSCC[C@H](NC(=O)c1ccc(OCC2CCCO2)cc1)c1nc2ccccc2[nH]1 (some centres undefined) | 3 | 3 | · | 0 | 116 | 3 | · | ·
CCOC(=O)c1sc(Nc2ccc(F)cc2)nc1C | 4 | 1 | -9 | 5 | 99 | 7 | · | ·
N#Cc1c2n(c(=S)n(-c3ccccc3[N+](=O)[O-])c1=O)CCCCC2 | -1 | -2 | 35* | -3 | 108 | 3 | -45 | -5
COc1ccc(NC(=S)Nn2cnnc2)c(OC)c1 | 12 | 9 | 72* | 3 | · | · | 80* | -3
O=C(NNc1ccc([N+](=O)[O-])cc1)c1ccccc1Cl | 0 | 5 | 50* | 2 | 94 | 0 | 21 | 0
COC(=O)CC1C(=O)NCCN1Cc1cn(-c2ccc(C)cc2)nc1-c1cccc(C)c1 (centres undefined) | 12 | 1 | 1 | 9 | · | 13 | · | ·
COc1cc(OC)cc(C(=O)Nn2cnnc2)c1 | 8 | 2 | 36* | 3 | · | -10 | 30* | 3
C/C(=N\NS(=O)(=O)c1ccc(Br)cc1)c1ccncc1 | 14 | 3 | 53* | -1 | 102 | 1 | 14 | -5
Nc1ncnc(Sc2ncccn2)c1[N+](=O)[O-] | 2 | -6 | 34* | 6 | 99 | · | -90 | 2
CCOC(=O)Cc1csc(NC(=O)NC2(C(F)(F)F)Oc3ccccc3O2)n1 | 6 | 2 | 90* | 0 | 99 | 2 | 68* | 1
Cc1ccc(NC(=O)CSCC(=O)N2CCCc3ccccc32)cc1 | 11 | 4 | · | 2 | 102 | 2 | · | ·
O=C(c1ccc(Cl)cc1Cl)C1(n2cncn2)Oc2ccccc2C1O (centres undefined) | 1 | 2 | 36* | 2 | 110 | 5 | 4 | -4
CCN1CCN(S(=O)(=O)c2ccc(Cl)c(C(=O)NC3CCC(C)CC3)c2)CC1 (centres undefined) | 12 | 18 | · | -6 | 102 | 5 | · | ·
COc1ccc(C#Cc2ccc3c(=O)c4ccccc4n(C)c3c2)cc1 | -7 | -5 | -2 | -32 | 90 | -6 | · | ·
O=C(c1ccc(NS(=O)(=O)c2ccccc2)cc1)N1CCN(c2ccccc2)CC1 | -3 | -3 | · | -1 | 105 | 3 | · | ·
COc1cc(SC)ccc1C(=O)N1CCN(c2ccc(O)cc2)CC1 | 2 | -2 | 37* | 6 | 97 | 7 | -10 | -2
CCC(C)N(C(=O)CN1C(=O)NC2(CCc3ccccc32)C1=O)C1CCS(=O)(=O)C1 (centres undefined) | 4 | -4 | · | -1 | 106 | 2 | · | ·
CC(=O)c1ccc(OC(=O)CCc2nc3ccccc3s2)cc1 | · | · | 39* | · | 103 | 4 | 8 | -43
CCn1c(SCC(=O)c2ccc3c(c2)Cc2ccccc2-3)nnc1-c1ccc(N)cc1 | 2 | -3 | 13 | 2 | 90 | 3 | · | ·
Cc1cccc(Nc2nc3c(s2)CCCC3)c1 | 6 | 5 | 32* | 3 | 99 | 22 | -9 | -1
